The sample as a whole holds a higher share of hits than the screen did.
Methyltransferases = Primary Screen for Target Class Profiling of Small Molecule Inhibitors of Methyltransferases. purified enzyme, MTase-Glo SAH luminescence; stronger effect = lower value. calls only at 40 µM. 25,000 tested, 3.9% active; call rule not given here
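Each enzyme was assayed with SAM and its substrate. SAH formation detected by MTase-Glo luminescence; single-point 40 uM screen[…].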
MTase-Glo counter = Counterscreen for Target Class Profiling of Small Molecule Inhibitors of Methyltransferases; shares compounds with Methyltransferases; MTase-Glo coupled enzymes, SAH conversion luminescence, no MTase; Potency, µM (top dose mostly 57.3 µM), for the others: at the top dose activity change, negative = inhibition, most hits filed as inhibitors; 180 tested, 6% active; AID 1745851, 2022; active = well fitted inhibition curve with a large enough effect; note: potency is the fitted concentration of half-maximal effect
Active calls of the source: *; i = inactive; . = no result shown; + = active, no number; [ ] = dose if it differs, or a comment. % is set by controls: 0 for no effect and ±100 for the full control effect.

SMILES	Methyltransferases	MTase-Glo counter
COc1ccc(S(=O)(=O)Nc2nc(-c3cccc([N+](=O)[O-])c3)cs2)cc1OC	i	.
CN(C)Cc1nnc(C2CC(NC(=O)Cc3noc4ccccc34)C2)n1C (stereo not drawn)	i	.
COc1ccc(Nc2nc3c(S(=O)(=O)c4ccc(F)cc4)nnn3c3ccccc23)c(OC)c1	i	.
CCCn1c(=O)c2ccc(C(=O)NC3CCCC3)cc2n2c(=O)n(Cc3cccc(F)c3)nc12	i	.
COC(=O)[C@@H](N)Cc1ccc(O)c(O)c1	i	.
CCCSCCCN1C(=O)c2cc3occc3n2CC1(C)C(=O)NC1CCCCC1 (stereo not drawn)	i	.
Cn1c(=O)c2ccc(C(=O)NC3CCCC3)cc2n2c(SCc3ccccc3F)nnc12	i	.
COC(=O)c1nc(NC(=O)Cn2nc3c(cc2=O)CCCC3)sc1C(C)C	+	-1%
Cc1ccc(Cn2c(=O)c3ccc(C(=O)NC4CCCC4)cc3n3c(=O)n(CC(N)=O)nc23)cc1	i	.
CCCNc1cc(N2CCC(CCC(=O)NCCN3CCCCCC3)CC2)ncn1	+	1%
COc1ccccc1NC(=O)CSc1nnc2n(CC(C)C)c(=O)c3cc(F)ccc3n12	i	.
Cc1ccc(CNC(=O)C2(C)Cn3nc(C(=O)NCc4ccco4)cc3C(=O)N2C)cc1 (stereo not drawn)	i	.
N[C@@H](Cc1ccc(O)c(I)c1)C(=O)O	i	.
Cc1noc2c(NC3CCN(C)CC3)cc(-c3cccs3)nc12	+	5%[85.7 µM]
O=C(O)Cc1c(-c2ccccc2)c2cc(Br)ccc2[nH]c1=O	i	.
c1ccc(-c2[nH]nc3ncc(-c4cn[nH]c4)nc23)cc1	+	25µM*

Source: PubChem (National Center for Advancing Translational Sciences (NCATS))
